Experimental data reported in PubChem BioAssay (NCI).
The panel holds about 83,000 compounds, 20% with a hit somewhere; the sample as a whole holds those more often.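 Compound tested at a single concentration for 48 hours in 96-well plates; a percent growth value below 10 was scored as active.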 Unmarked numbers belong to inactive results. Calls of active or inactive are those of the source.

Experiments:
Assay in all cases: NCI-60 one-dose screen, 48 h (100 = growth as untreated, 0 = no growth, -100 = all killed)
Conditions in all cases: 10 µM unless noted
SR leukemia = system: SR leukemia
RPMI-8226 leukemia = system: RPMI-8226 leukemia
OVCAR-8 ovarian = system: OVCAR-8 ovarian
OVCAR-5 ovarian = system: OVCAR-5 ovarian
OVCAR-4 ovarian = system: OVCAR-4 ovarian
SK-OV-3 ovarian = system: SK-OV-3 ovarian
IGROV1 ovarian = system: IGROV1 ovarian
OVCAR-3 ovarian = system: OVCAR-3 ovarian
HS 578T breast = system: HS 578T breast
NCI/ADR-RES ovarian = system: NCI/ADR-RES ovarian

| SMILES | growth (SR leukemia) | growth (RPMI-8226 leukemia) | growth (OVCAR-8 ovarian) | growth (OVCAR-5 ovarian) | growth (OVCAR-4 ovarian) | growth (SK-OV-3 ovarian) | growth (IGROV1 ovarian) | growth (OVCAR-3 ovarian) | growth (HS 578T breast) | growth (NCI/ADR-RES ovarian) |
| --- | --- | --- | --- | --- | --- | --- | --- | --- | --- | --- |
| O=C(/C=C/c1cccc(F)c1)c1cccc(OCCCCOc2cccc(C(=O)/C=C/c3cccc(F)c3)c2)c1 | 84.8% | 8.56% (active) | 104% | 99.1% | 106% | 109% | 103% | 105% | 99.3% | 106% |
| COC(=O)c1ccc(NC2=C(Cl)C(=O)C(C)=C(C)C2=O)cc1 | 13.6% | 36.5% | 77.9% | 90.9% | 32.4% | 86.2% | 70.4% | 30.1% | 77.1% | 65.2% |
| Cn1cc(-c2nnc(N)nc2-c2c[nH]c3ccc(Br)cc23)c2cc(Br)ccc21 | 78.4% | 109% | 104% | 120% | 98.6% | 111% | 107% | 108% | 91.4% | 110% |
| CC(=O)OCCCCN1C=C/C(=C\C(=O)n2ccc3ccccc32)c2ccccc21 | 88.7% | 98.3% | 102% | 102% | 85.5% | 97.6% | 83.3% | 100% | 102% | 109% |
| Cc1cc2nc(C(Cl)Cl)nc(-c3ccc(S(=O)(=O)N(C)C)cc3)n2n1 | 11.8% | 55.3% | 33.9% | 67.3% | 57.2% | 50.5% | 23.1% | 78.4% | 72.7% | 26.3% |
| O=C(Nc1ccc(Cl)c(C(F)(F)F)c1)Nc1ccc2c(ccn2C(=O)c2cccc(F)c2)c1 | 27.5% | -6.63% (active) | 34.1% | 67.3% | 7.18% (active) | 99.1% | 25% | 9.54% (active) | 52.4% | 30.8% |
| C[C@@H]1OCC2(CCN(c3cnc(C(=O)Nc4cc(F)cc5cccnc45)cn3)CC2)[C@@H]1N | 2.82% (active) | 55.5% | 86.8% | 80% | 14.8% | 102% | 28% | 18.7% | 66.6% | 76.4% |
| COc1ccc(C(=O)c2c(N)c(C#N)cn2-c2ccc(Cl)cc2Cl)cc1 | 92.1% | 101% | 94.6% | 93.9% | 103% | 117% | 101% | 106% | 90.9% | 86.7% |
| CCCCCCOC(=O)c1cc(-c2ccc(F)cc2)nc2ccccc12 | 107% | 110% | 98.1% | 102% | 101% | 87.4% | 88.3% | 104% | 94.1% | 96.1% |
| CC(Nc1c(C#N)cnc2ccc(-c3cncc(-c4n[nH]c(=O)o4)c3)cc12)c1ccccc1 (stereo not given) | 6.62% (active) | 10.5% | 18.1% | 26% | -5.14% (active) | 3.52% (active) | -20% (active) | 3.98% (active) | -22.2% (active) | 67.7% |
| Cc1[nH]c(C(=O)Nc2ccccc2OCc2cccc(C(=O)NCCN)c2)cc1Cl | -3.39% (active) | 89.6% | 84.7% | 97% | 102% | 101% | 94.5% | 109% | 102% | 99.4% |
| COc1cc(NC(=O)Nc2cccc(-c3cc(=O)c4c(OC)c(OC)c(OC)cc4o3)c2)cc(OC)c1OC | 54.5% | 31.4% | 38.4% | 79.5% | 65.5% | 111% | 34.5% | 40.1% | 17.1% | 82.4% |
| O=C(CSc1cc[n+](CCCCO)c2ccccc12)n1ccc2ccccc21 | 90.3% | 103% | 95.5% | 102% | 105% | 91% | 20.2% | 104% | 106% | 105% |
| C/C(=C(\c1ccc(O)cc1)c1ccc(OCCN2CCCCCC2)cc1)c1ccc(Cl)cc1 | -24.9% (active) | -2.67% (active) | -73.5% (active) | -56.3% (active) | -59.8% (active) | -85.5% (active) | -65.1% (active) | -73.3% (active) | -46.2% (active) | -72.7% (active) |
| CC(Nc1ncnc2ccc(-c3cnc4cnccn34)cc12)c1ccccc1 (stereo not given) | 38.9% | 46.6% | 59.7% | 68.2% | 41.4% | 60.6% | 5.93% (active) | 67.5% | 63.1% | 52.6% |
| COc1ccc(C(C)=C(c2ccc(OCCN(C)C)cc2)c2ccc(OCCN(C)C)cc2)cc1 | -46.5% (active) | -48.5% (active) | -2.55% (active) | -5.23% (active) | -35.4% (active) | -5.19% (active) | -24.6% (active) | -46.2% (active) | -46.7% (active) | 0.85% (active) |
| CC(=C(c1ccc(OCCN2CCCC2)cc1)c1ccc(OCCN2CCCC2)cc1)c1ccc(Cl)cc1 | -45.8% (active) | -54.8% (active) | -6.74% (active) | -16% (active) | -11.2% (active) | 85.8% | -50.7% (active) | -20.8% (active) | -31.2% (active) | -12% (active) |
| COc1ccccc1/C=C1\Oc2ccc(O)c(O)c2C1=O | 99.6% | 93.5% | 94.1% | 105% | 84% | 105% | 98.7% | 102% | 87.9% | 98.5% |
| COc1ccc(OC)c(NC(=O)CCCCCCNC(=O)C(O)(O)C(F)(F)F)c1 | 12.9% | 20.9% | 23.4% | 26.3% | 86.7% | 6.28% (active) | 55.2% | 40.5% | 49.7% | 32.8% |
| O=C(CSc1nc2ccccc2c(=O)n1CCc1ccccc1)Nc1ccc(S(=O)(=O)Nc2ccc(Cl)nn2)cc1 | 95.9% | 102% | 92% | 95.8% | 93.1% | 94.1% | 95.6% | 98.8% | 97.1% | 91.7% |
| CCOC(=O)c1c(NC(=O)c2cccc(C(F)(F)F)c2)sc2c3c(ccc12)OCN(C)C3 | -41.7% (active) | -47.6% (active) | -41.6% (active) | -14% (active) | -44.2% (active) | 75.7% | -78.7% (active) | -44.7% (active) | 38.4% | -54.3% (active) |
| CCOC(=O)c1c(NC(=O)c2ccc(C(F)(F)F)cc2)sc2c(CN3CCN(C)CC3)c(O)ccc12 | -56.9% (active) | -42% (active) | -56.2% (active) | -52.6% (active) | -53.8% (active) | -4.72% (active) | -82.7% (active) | -68.9% (active) | -17.8% (active) | -63.2% (active) |
| CCCNNC(=O)c1ccc(-c2ccc(NC(=O)CCCCCCC(=O)N[C@H](C(=O)N3C[C@H](O)C[C@H]3C(=O)N[C@@H](C)c3ccc(-c4scnc4C)cc3)C(C)(C)C)cc2)cc1 | 17.9% | 2.23% (active) | 32.7% | 27.3% | 53.6% | 18.5% | 25.5% | 30.2% | 30.3% | 96.7% |
| O=C(Nc1ccc(N2CCOCC2)cc1)Nc1ccc2c(ccn2C(=O)c2cccc(F)c2)c1 | 71.8% | 58.5% | 58.3% | 99.3% | 82.6% | 111% | 81% | 82.7% | 21.7% | 74.2% |
| CCCC[n+]1ccc(SCC(=O)n2ccc3ccccc32)c2ccccc21 | 56.3% | 59.5% | 92.7% | 103% | 72.1% | 88.9% | 83.3% | 91.8% | 99.6% | 110% |
| O=C(NNc1nc2cc(F)cc(F)c2n2cccc12)c1cccnn1 | 14.8% | 11.8% | 19% | 46.3% | 4.96% (active) | -1.52% (active) | 13.5% | 14% | 32% | 0.935% (active) |
| O=C(CSc1nc2ccccc2c(=O)n1-c1ccc(S(=O)(=O)Nc2ccc(Cl)nn2)cc1)Nc1ccc(S(=O)(=O)Nc2ccc(Cl)nn2)cc1 | 87.3% | 108% | 103% | 103% | 101% | 105% | 107% | 108% | 106% | 103% |
